PubChem BioAssay (Tox21)
Several values for one entry are separate records, joined by “and”; a condition that tells them apart may be missing. Equal values may be shown once. Inconclusive results are not listed. Entries that show only a call come without a potency. The source holds several records for some structures; these can differ, active in one and inactive in another. Activity calls are given as the source filed them. Unless noted, the call rests on the fitted dose curve; in most records, active means well fitted curve in the direction sought with a large enough effect in the repeat runs; inconclusive means weak or mixed curves; inactive means no such curve, though single readings can be large; an effect the other way counts as inactive or inconclusive.

Experiments:
[1] = qHTS assay to identify small molecule antagonists of the glucocorticoid receptor (GR) signaling pathway - cell viability counter screen (AID 720693); further: nearly all actives have a fitted effect of over 55% in size
[2] = qHTS assay for identifying genotoxic compounds that show differential cytotoxicity against isogenic chicken DT40 cell lines with known DNA damage response pathways - wild type cell line (AID 743012); further: nearly all actives have a fitted effect of over 60% in size; further: potency means the concentration at half of the fitted maximal effect
Summary of the method: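 Cells (DT40 wild type, 300/well) are treated with DMSO-dissolved compounds after a ~0.5 h pre-incubation and kept 40 h at 37 C/5% CO2. Viability is then measured by CellTiter-Glo luminescence following 30 min at room temperature.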

[3] = qHTS assay for identifying genotoxic compounds that show differential cytotoxicity against isogenic chicken DT40 cell lines with known DNA damage response pathways - Rev3 mutant cell line (AID 743014); further: nearly all actives have a fitted effect of over 55% in size; further: potency means the concentration at half of the fitted maximal effect
[4] = qHTS assay for identifying genotoxic compounds that show differential cytotoxicity against isogenic chicken DT40 cell lines with known DNA damage response pathways - Rad54/Ku70 mutant cell line (AID 743015); further: nearly all actives have a fitted effect of over 60% in size; further: potency means the concentration at half of the fitted maximal effect
[5] = qHTS assay to identify small molecule antagonists of the androgen receptor (AR) signaling pathway - cell viability counter screen (AID 743033; further: nearly all actives have a fitted effect of over 45% in size)
[6] = qHTS assay to identify small molecule antagonists of the androgen receptor (AR) signaling pathway using the MDA cell line - cell viability counter screen (AID 743041; further: nearly all actives have a fitted effect of over 45% in size)
Summary of the method: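 Same-well cytotoxicity was assessed by CellTiter-Fluor in MDA-kb2 AR-luc cells after 16 h of compound treatment under R1881 agonism.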

[7] = qHTS assay to identify small molecule antagonists of the thyroid receptor (TR) signaling pathway - cell viability counter screen (AID 743064); further: nearly all actives have a fitted effect of over 50% in size; further: potency means the concentration at half of the fitted maximal effect
Summary of the method: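 In-well cytotoxicity read by CellTiter-Fluor (30 min, 37 C) following 23.5 h exposure of GH3 cells bearing a TRE-luciferase sensor. Compounds were added alongside 1 nM (final) T3 to drive TR transactivation.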

[8] = qHTS assay to identify small molecule antagonists of the thyroid receptor (TR) signaling pathway (AID 743065); further: nearly all actives have a fitted effect of over 55% in size; further: potency means the concentration at half of the fitted maximal effect
Summary of the method: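 GH3.TRE-Luc rat pituitary cells (two TREs driving luciferase) were dosed with compound, then stimulated with 1 nM T3 (final) for 23.5 h at 37 C. ONE-Glo luminescence was the read-out, with CellTiter-Fluor fluorescence as the cytotoxicity counter-screen.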

[9] = test system: thyroid hormone receptor (rat, GH3 cells); experiment: qHTS assay to identify small molecule agonists of the thyroid receptor (TR) signaling pathway (AID 743066; calls by dose curve)
[10] = target: Estrogen receptor (Homo sapiens) (UniProt P03372); experiment: qHTS assay to identify small molecule antagonists of the estrogen receptor alpha (ER-alpha) signaling pathway (AID 743069; active means well fitted curve in the direction sought with a large enough effect in the signal ratio in the repeat runs, not every such curve was filed as active; the % refers to the signal ratio)
Summary of the method: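 Reporter cells (ER-alpha-bla, HEK293 background) are conditioned overnight in stripped-serum medium (2% charcoal-stripped FBS). Compound and 17beta-estradiol exposure runs 18 hr at 37C, 5% CO2.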

[11] = qHTS assay to identify small molecule antagonists of the estrogen receptor alpha (ER-alpha) signaling pathway - cell viability counter screen (AID 743074; calls by dose curve;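 further: HEK293 cells carrying ER-alpha-UAS-bla reporter stimulated with 17beta-estradiol; nearly all actives have a fitted effect of over 45% in size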)
[12] = target: Estrogen receptor (Homo sapiens) (UniProt P03372); experiment: qHTS assay to identify small molecule agonists of the estrogen receptor alpha (ER-alpha) signaling pathway (AID 743075; calls by dose curve;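 further: HEK293 GripTite cells with ER-alpha and UAS-driven beta-lactamase reporter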)
[13] = target: Estrogen receptor (Homo sapiens) (UniProt P03372); experiment: qHTS assay to identify small molecule agonists of the estrogen receptor alpha (ER-alpha) signaling pathway using the BG1 cell line (AID 743079); further: nearly all actives have a fitted effect of over 20% in size; further: potency means the concentration at half of the fitted maximal effect
[14] = qHTS assay to identify small molecule antagonists of the estrogen receptor alpha (ER-alpha) signaling pathway using the BG1 cell line (AID 743080; calls by dose curve;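 further: BG1 cells stimulated with 17beta-estradiol alongside compound; series mostly up to about 70 µM; nearly all actives have a fitted effect of over 25% in size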)
Summary of the method: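 Luminescence from a 4×ERE-luciferase reporter in BG1-Luc-4E2 cells served as read-out. Cells, pre-cultured 5 days in stripped-serum phenol-red-free medium, were exposed to compound with 17beta-estradiol co-stimulation for 21.5 h at 37 C.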

[15] = qHTS assay to identify small molecule antagonists of the estrogen receptor alpha (ER-alpha) signaling pathway using the BG1 cell line - cell viability counter screen (AID 743081);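 further: compound given together with 17beta-estradiol as the ER stimulus; series mostly up to about 70 µM; nearly all actives have a fitted effect of over 45% in size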
Aromatase (Homo sapiens) = Aromatase (Homo sapiens) (UniProt P11511); experiment: qHTS assay to identify aromatase inhibitors (AID 743083); further: nearly all actives have a fitted effect of over 55% in size; further: potency means the concentration at half of the fitted maximal effect
[16] = target: Androgen receptor (Homo sapiens) (UniProt P10275); experiment: qHTS assay to identify small molecule antagonists of the androgen receptor (AR) signaling pathway (AID 743035; active means well fitted inhibition curve with a large enough effect in the signal ratio in the repeat runs, not every such curve was filed as active; the % refers to the signal ratio)
Summary of the method: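 Antagonism is scored as loss of R1881-driven beta-lactamase reporter expression in HEK293 cells carrying the reporter under a UAS element, after 16 h co-treatment at 37C and a 2 h room-temperature FRET substrate read.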

[17] = target: Androgen receptor (Homo sapiens) (UniProt P10275); experiment: qHTS assay to identify small molecule agonists of the androgen receptor (AR) signaling pathway (AID 743036; active means well fitted activation curve with a large enough effect in the signal ratio in the repeat runs, with a control signal flat, not every such curve was filed as active; the % refers to the signal ratio)
Summary of the method: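 Activation was read as beta-lactamase FRET signal from LiveBLAzer B/G substrate, added for 2 h at room temperature. Before that, GeneBLAzer AR-UAS-bla GripTite (HEK293) cells had 16 h compound exposure at 37C.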

[18] = target: Androgen receptor (Homo sapiens) (UniProt P10275); experiment: qHTS assay to identify small molecule agonists of the androgen receptor (AR) signaling pathway using the MDA cell line (AID 743040; further: nearly all actives have a fitted effect of over 20% in size)
Summary of the method: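 Human breast carcinoma MDA-kb2 reporter cells (MMTV-luc, AR/GR elements) were treated for 16 h at 37C in 0% CO2 following a 5 h settling period. Signal was quantified by ONE-Glo luminescence.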

[19] = target: Androgen receptor (Homo sapiens) (UniProt P10275); experiment: qHTS assay to identify small molecule antagonists of the androgen receptor (AR) signaling pathway using the MDA cell line (AID 743042; further: nearly all actives have a fitted effect of over 55% in size)
Summary of the method: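 MDA-kb2 breast carcinoma cells carrying MMTV-luciferase (AR/GR responsive) were co-treated with compounds and the agonist R1881 for 16 h at 37C. Inhibition read as ONE-Glo luminescence; CellTiter-Fluor fluorescence measured in parallel for cytotoxicity.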

Estrogen receptor (Homo sapiens), sequence (P03372 whole entry, looked up): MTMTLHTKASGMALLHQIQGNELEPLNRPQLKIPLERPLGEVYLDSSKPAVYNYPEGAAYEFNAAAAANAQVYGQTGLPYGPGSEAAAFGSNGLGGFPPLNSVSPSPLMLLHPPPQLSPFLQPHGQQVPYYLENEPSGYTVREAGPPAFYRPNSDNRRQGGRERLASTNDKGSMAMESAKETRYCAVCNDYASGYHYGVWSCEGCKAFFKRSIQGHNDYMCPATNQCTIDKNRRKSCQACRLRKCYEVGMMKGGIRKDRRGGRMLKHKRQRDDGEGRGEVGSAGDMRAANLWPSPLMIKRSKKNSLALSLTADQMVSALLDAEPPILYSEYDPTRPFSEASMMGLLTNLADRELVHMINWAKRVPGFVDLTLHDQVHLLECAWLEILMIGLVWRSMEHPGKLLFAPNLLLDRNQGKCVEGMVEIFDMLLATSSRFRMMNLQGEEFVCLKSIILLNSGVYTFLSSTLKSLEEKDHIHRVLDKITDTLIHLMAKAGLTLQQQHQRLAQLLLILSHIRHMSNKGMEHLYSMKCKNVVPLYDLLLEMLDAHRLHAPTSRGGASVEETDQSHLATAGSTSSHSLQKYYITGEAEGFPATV
Androgen receptor (Homo sapiens), sequence (P10275 whole entry, looked up): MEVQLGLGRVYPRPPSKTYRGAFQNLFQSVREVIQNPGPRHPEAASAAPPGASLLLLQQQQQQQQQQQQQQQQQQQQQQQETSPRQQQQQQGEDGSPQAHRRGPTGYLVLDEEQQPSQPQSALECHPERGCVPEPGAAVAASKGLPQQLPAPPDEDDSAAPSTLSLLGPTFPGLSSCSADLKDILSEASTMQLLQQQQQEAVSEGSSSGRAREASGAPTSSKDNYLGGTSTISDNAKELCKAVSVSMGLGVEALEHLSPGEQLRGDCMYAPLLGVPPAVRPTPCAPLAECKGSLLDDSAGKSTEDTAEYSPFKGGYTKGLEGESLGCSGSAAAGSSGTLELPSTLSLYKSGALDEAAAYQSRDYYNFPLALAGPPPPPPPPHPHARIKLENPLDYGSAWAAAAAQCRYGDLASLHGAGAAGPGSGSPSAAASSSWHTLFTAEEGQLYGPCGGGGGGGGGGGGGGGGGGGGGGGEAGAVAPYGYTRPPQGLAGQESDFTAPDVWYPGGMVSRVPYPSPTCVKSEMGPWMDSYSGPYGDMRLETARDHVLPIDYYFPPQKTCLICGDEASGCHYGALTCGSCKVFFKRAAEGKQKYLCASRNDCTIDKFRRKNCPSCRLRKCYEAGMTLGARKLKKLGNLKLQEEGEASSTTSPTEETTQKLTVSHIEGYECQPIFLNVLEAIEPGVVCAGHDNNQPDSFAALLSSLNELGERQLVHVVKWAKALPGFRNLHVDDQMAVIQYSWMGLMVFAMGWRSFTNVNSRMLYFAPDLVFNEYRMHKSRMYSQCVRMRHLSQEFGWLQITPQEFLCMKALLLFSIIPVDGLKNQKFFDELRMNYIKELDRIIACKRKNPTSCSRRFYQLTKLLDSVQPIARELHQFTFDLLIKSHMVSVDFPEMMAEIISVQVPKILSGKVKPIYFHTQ
Aromatase (Homo sapiens), sequence (P11511 whole entry, looked up): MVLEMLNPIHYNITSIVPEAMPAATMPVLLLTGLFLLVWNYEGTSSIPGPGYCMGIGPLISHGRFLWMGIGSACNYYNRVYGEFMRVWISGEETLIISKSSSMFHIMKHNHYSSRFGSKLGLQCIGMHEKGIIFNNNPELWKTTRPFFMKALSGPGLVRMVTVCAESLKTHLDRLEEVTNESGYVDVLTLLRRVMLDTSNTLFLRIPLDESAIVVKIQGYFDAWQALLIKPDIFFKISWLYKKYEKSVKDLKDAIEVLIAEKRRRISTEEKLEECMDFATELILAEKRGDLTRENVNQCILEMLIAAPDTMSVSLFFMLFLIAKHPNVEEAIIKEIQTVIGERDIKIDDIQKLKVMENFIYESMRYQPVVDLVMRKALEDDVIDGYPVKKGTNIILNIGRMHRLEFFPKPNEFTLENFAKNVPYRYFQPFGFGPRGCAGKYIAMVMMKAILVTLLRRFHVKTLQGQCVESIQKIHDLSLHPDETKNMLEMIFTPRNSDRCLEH

Structure (SMILES)	outcome [1]	Potency [2]	Potency [3]	Potency [4]	outcome [5]	outcome [6]	Potency [7]	Potency [8]	outcome [9]	Potency [10]	Potency [11]	Potency [12]	Potency [13]	Potency [14]	outcome [15]	Potency (Aromatase (Homo sapiens))	Potency [16]	outcome [17]	outcome [18]	outcome [19]
CCCCCOC(=O)c1ccccc1C(=O)OCCCCC	inactive	inactive and 61.1 µM (active)	inactive	inactive	inactive	inactive	inactive	inactive	inactive	inactive	inactive	inactive	inactive	inactive	inactive	inactive	–	–	–	–
Cc1ccc([N+](=O)[O-])cc1C	inactive	inactive	inactive	inactive	inactive	inactive	inactive	inactive	inactive	inactive	inactive	inactive	inactive	inactive	inactive	inactive	–	–	–	–
CCOC(=O)c1ccccc1C(=O)OCC	inactive	inactive	inactive	inactive	inactive	inactive	inactive	inactive	inactive	inactive	inactive	inactive	inactive	inactive	inactive	inactive	–	–	–	–
Clc1ccc(Cl)cc1	inactive	inactive	inactive	inactive	inactive	inactive	inactive	inactive	inactive	inactive	inactive	inactive	inactive	inactive	inactive	inactive	–	–	–	–
Clc1cccc(Cl)c1Cl	inactive	inactive	inactive	inactive	inactive	inactive	inactive	inactive	inactive	–	inactive	–	–	–	inactive	inactive	–	–	–	–
CC(C)(C)C(O)(CCc1ccc(Cl)cc1)Cn1cncn1 (stereo not given)	inactive	61.1 µM (active)	61.9 µM (active) and 61.1 µM (active)	69.4 µM (active) and 61.1 µM (active)	–	inactive	68.6 µM (active)	61.9 µM (active) and 61.1 µM (active)	inactive	–	inactive	–	–	–	inactive	27.6 µM (active) and 48.6 µM (active)	–	–	–	–
O=c1[nH]c(=O)[nH]c(=O)[nH]1	inactive	inactive	inactive	–	inactive	inactive	inactive	inactive	inactive	–	inactive	–	–	–	inactive	inactive	inactive	inactive	inactive	inactive
O=C(O)c1ccccn1	inactive	inactive	inactive	–	inactive	inactive	inactive	inactive	inactive	inactive	inactive	inactive	inactive	inactive	inactive	inactive	–	–	–	–
c1ccc2c(c1)oc1ccccc12	inactive	inactive	inactive	inactive	inactive	inactive	inactive	inactive	inactive	–	inactive	–	–	–	inactive	–	–	–	–	–
CCN(CC)CCO	inactive	inactive	inactive	inactive	inactive	inactive	inactive	inactive	inactive	–	inactive	–	–	–	inactive	inactive	–	–	–	–
CC(NC(C)(C)C)C(=O)c1cccc(Cl)c1 (stereo not given)	inactive	inactive	inactive and 23 µM (active)	inactive	inactive	inactive	inactive	inactive	inactive	–	inactive	–	–	–	inactive	inactive	–	–	–	–
CC(C)(Cl)Cl	inactive	inactive	inactive	inactive	inactive	inactive	inactive	inactive	inactive	–	inactive	–	–	–	inactive	inactive	–	–	–	–
CC(C)(C)OOC(=O)c1ccccc1	inactive	inactive	inactive	inactive	inactive	inactive	inactive	inactive	inactive	–	inactive	–	–	–	inactive	inactive	–	–	–	–
CC(Oc1ccc(Cl)cc1Cl)C(=O)O (stereo not given)	inactive	inactive	inactive	–	inactive	inactive	inactive	inactive	inactive	inactive	inactive	inactive	inactive	inactive	inactive	inactive	–	–	–	–
CCc1cccc(C)c1N(C(=O)CCl)C(C)COC (stereo not given)	inactive	40.8 µM (active) and 10.9 µM (active)	16.2 µM (active) and 12.2 µM (active)	45.8 µM (active) and 17.2 µM (active)	inactive	inactive	inactive	–	–	–	inactive	–	–	–	inactive	–	–	–	–	–
CCC(C)(CC)c1cc(NC(=O)c2c(OC)cccc2OC)on1	inactive	52.4 µM (active)	66 µM (active)	46.7 µM (active)	inactive	inactive	inactive	54.6 µM (active)	inactive	–	inactive	–	–	–	inactive	inactive	–	–	–	–
CCCN(CCC)N=O	inactive	inactive	inactive	–	inactive	inactive	inactive	inactive	inactive	inactive	inactive	inactive	inactive	inactive	inactive	inactive	–	–	–	–
CC(C)(C)OOC(C)(C)C	inactive	inactive	inactive	inactive	inactive	inactive	–	inactive	inactive	inactive	inactive	inactive	inactive	inactive	inactive	inactive	–	–	–	–
COC(=O)c1ccccc1N	inactive	inactive	inactive	inactive	inactive	inactive	inactive	inactive	inactive	–	inactive	–	–	–	inactive	inactive	–	–	–	–
CN(C)[C@@H]1C(=O)C(C(N)=O)=C(O)[C@@]2(O)C(=O)C3=C(O)c4c(O)cccc4[C@@](C)(O)[C@H]3C[C@@H]12	inactive	inactive	inactive	inactive	inactive	inactive	inactive	inactive	inactive	–	inactive	–	–	–	inactive	inactive	–	–	–	–

Structure (SMILES)	outcome [1]	Potency [2]	Potency [3]	Potency [4]	outcome [5]	outcome [6]	Potency [7]	Potency [8]	outcome [9]	Potency [10]	Potency [11]	Potency [12]	Potency [13]	Potency [14]	outcome [15]	Potency (Aromatase (Homo sapiens))	Potency [16]	outcome [17]	outcome [18]	outcome [19]
CCCCN(CCCC)SN(C)C(=O)Oc1cccc2c1OC(C)(C)C2	inactive	30.6 µM (active)	48.6 µM (active)	30.6 µM (active)	inactive	inactive	inactive and 24.3 µM (active)	21.7 µM (active)	–	–	inactive	inactive	inactive and 54.5 µM (active)	inactive	inactive	inactive	–	–	–	–
CN(C)CCO	inactive	inactive	inactive	–	inactive	inactive	inactive	inactive	inactive	inactive	inactive	inactive	inactive	inactive	inactive	inactive	–	–	–	–
CC1C=[C-]C=C1.[C-]#[O+].[C-]#[O+].[C-]#[O+].[Mn]	inactive	inactive	inactive	–	inactive	inactive	inactive	inactive	inactive	inactive	inactive	inactive	inactive	inactive	inactive	inactive	–	–	–	–
COc1ccc2c3c1O[C@H]1[C@@H](O)C=C[C@H]4[C@@H](C2)N(C)CC[C@@]341	inactive	inactive	inactive	inactive	inactive	inactive	inactive	–	inactive	inactive	inactive	inactive	inactive	inactive	inactive	inactive	–	–	–	–
O=C1CCCN1	inactive	inactive	inactive	–	inactive	inactive	inactive	inactive	inactive	inactive	inactive	inactive	inactive and 48.6 µM (active)	inactive	inactive	inactive	–	–	–	–
CN(C)N=O	inactive	inactive	inactive	inactive	inactive	inactive	inactive	inactive	inactive	–	inactive	–	–	–	inactive	inactive	–	–	–	–
Nc1ccccc1C(=O)O	inactive	inactive	inactive	–	inactive	inactive	inactive	inactive	inactive	inactive	inactive	inactive	inactive	inactive	inactive	inactive	–	–	–	–
CC1OC(C)OC(C)O1 (stereo not given)	inactive	inactive	inactive	inactive	inactive	inactive	–	–	–	–	inactive	–	–	–	inactive	inactive	–	–	–	–
C=CCO	inactive	inactive	inactive	inactive	inactive	inactive	inactive	–	–	–	inactive	–	–	–	inactive	inactive	–	–	–	–
CC(C)=C[C@@H]1[C@@H](C(=O)OCc2coc(Cc3ccccc3)c2)C1(C)C	inactive	inactive and 27.3 µM (active)	inactive and 34.4 µM (active)	–	inactive	inactive	inactive	inactive	inactive	inactive	inactive	inactive	inactive	inactive	inactive	inactive	–	–	–	–
Oc1ccccc1Cl	inactive	inactive	inactive	inactive	inactive	inactive	inactive	inactive	inactive	–	inactive	–	–	–	inactive	inactive	–	–	–	–
CC(C)N1C(=O)c2ccccc2NS1(=O)=O	inactive	inactive	inactive	–	inactive	inactive	inactive	inactive	inactive	inactive	inactive	inactive	inactive	inactive	inactive	inactive	–	–	–	–
C1CC2OC2CC1C1CO1 (stereo not given)	inactive	inactive	inactive	–	inactive	inactive	inactive	inactive	inactive	inactive	inactive	inactive	inactive	inactive	inactive	inactive	–	–	–	–
OC(O)C(Cl)(Cl)Cl	inactive	inactive	inactive	inactive	inactive	inactive	inactive	inactive	inactive	–	inactive	–	–	–	inactive	inactive	–	–	–	–
CCOP(OCC)OCC	inactive	inactive	inactive	–	inactive	inactive	inactive	inactive	inactive	inactive	inactive	inactive	inactive	inactive	inactive	inactive	–	–	–	–
CCCCN(CC)C(=O)SCCC	inactive	inactive	inactive	–	inactive	inactive	inactive	inactive	inactive	inactive	inactive	inactive	inactive	inactive	inactive	inactive	inactive	inactive	inactive	inactive
CCCN(CCC)c1c([N+](=O)[O-])cc(C(F)(F)F)cc1[N+](=O)[O-]	inactive	inactive	inactive	–	inactive	inactive	–	–	inactive	inactive	inactive	inactive	inactive	inactive	inactive	inactive	inactive	inactive	inactive	inactive
NCC(O)c1ccc(O)cc1 (stereo not given)	inactive	inactive	inactive	inactive	inactive	inactive	inactive	inactive	inactive	–	inactive	–	–	–	inactive	inactive	–	–	–	–
O=[N+]([O-])c1ccc(Oc2ccc(Cl)cc2Cl)cc1	inactive	inactive and 61.1 µM (active)	inactive and 61.1 µM (active)	61.1 µM (active)	inactive	inactive	inactive	inactive	inactive	–	inactive	–	–	–	inactive	inactive	–	–	–	–
